Assay outcomes: PubChem, several laboratories
In the library only some 3.1% were active in any assay of this set; here they are far more common.
S1P3 antag = S1P3 (human) receptor antagonism; CHO S1P3 NFAT-BLA reporter, FRET fluorescence, antagonist mode; inhibition, % at 4.98 µM; 170,000 tested, 0.27% active; AID 485;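 active = inhibition above the plate cutoff, the mean inhibition of test wells on that plate plus 3 SD, cut at about 28% in these data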;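 note: cells challenged with S1P at its EC80 of 0.8 µM; blue over green emission ratio from cleaved BLA substrate after 4 h stimulation; 0% = S1P-stimulated wells and 100% = unstimulated DMSO-only wells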
Target sequence (Q99500 whole entry, looked up): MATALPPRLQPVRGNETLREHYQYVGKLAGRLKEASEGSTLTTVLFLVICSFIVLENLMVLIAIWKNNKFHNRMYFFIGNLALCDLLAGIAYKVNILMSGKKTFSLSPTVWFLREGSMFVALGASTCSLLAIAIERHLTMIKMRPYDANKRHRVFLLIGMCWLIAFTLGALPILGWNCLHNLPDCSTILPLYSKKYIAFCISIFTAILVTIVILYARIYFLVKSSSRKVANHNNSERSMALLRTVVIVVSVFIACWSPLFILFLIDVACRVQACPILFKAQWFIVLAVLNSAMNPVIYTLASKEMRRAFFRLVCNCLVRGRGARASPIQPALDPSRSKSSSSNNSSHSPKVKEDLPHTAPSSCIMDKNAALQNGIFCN
EP2 antag = EP2 receptor (human) inhibition. P43116. C6 glioma cells expressing human EP2, cAMP TR-FRET; cells stimulated with saturating PGE2. inhibition, % at 25 µM. 260,000 tested, 0.52% active. AID 1422;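 active = percent inhibition above 40 after rounding to a whole number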;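 note: rat C6 glioma host cells with rolipram phosphodiesterase inhibitor present; the protocol text gives 20 µM as final concentration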
Target sequence (P43116 whole entry, looked up): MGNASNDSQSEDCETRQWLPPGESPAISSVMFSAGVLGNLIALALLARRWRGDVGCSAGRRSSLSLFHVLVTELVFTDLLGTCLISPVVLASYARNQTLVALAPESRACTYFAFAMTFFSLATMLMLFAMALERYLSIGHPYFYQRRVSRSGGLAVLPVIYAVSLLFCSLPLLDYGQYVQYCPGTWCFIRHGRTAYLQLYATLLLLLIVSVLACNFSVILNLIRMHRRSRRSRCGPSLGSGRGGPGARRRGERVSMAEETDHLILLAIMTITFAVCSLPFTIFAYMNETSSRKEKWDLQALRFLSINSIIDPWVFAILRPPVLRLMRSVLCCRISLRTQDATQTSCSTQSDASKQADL
Cl transport mod = KCC2 (human) Cl- transport modulation; B-score of Tl+ flux slope (higher = more flux/activation; lower = inhibition) at 10 µM; KCC2 cells, thallium flux FluoZin-2 fluorescence; Q9H2X9; 190,000 tested, 2.2% active;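 active = thallium flux slope and its plate-corrected score both differing from the plate sample mean at a set confidence after two filtering rounds, in either direction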;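 note: slope of fluorescence scaled to starting intensity during 10 to 20 s after thallium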
EP2 mod = EP2 receptor (human) modulation | P43116 | EP2-expressing cells, cAMP HTRF FRET, PGE2 co-stimulation | induction, % at 25 µM | AID 940 | 260,000 tested, 0.83% active;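 active = compounds whose cAMP rise, as percent of the full-agonist control response, exceeds 60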;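 note: rat C6 glioma line stably carrying human EP2 under a CMV promoter; the protocol text gives 20 µM as final concentration; 100% = response of wells given 1 µM PGE2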
KCC2 secondary = KCC2 (human) modulation, secondary assay | shares compounds with Cl transport mod | HEK293-KCC2, thallium flux, FluoZin2 fluorescence; hits give high values | normalised thallium flux (F/F0 slope) at 10 µM | 3,700 tested, 15% active | AID 1713;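 active = thallium flux slope above the same plate's solvent-only control mean plus 3 SD; inconclusive = the two replicate wells disagree; inactive = no significant difference from solvent-only control wells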
KCC2 bumet counter = bumetanide-insensitive thallium flux in KCC2 cells with ouabain, counter-screen | shares compounds with Cl transport mod | normalized thallium flux at 10 µM | 3,700 tested, 49% active | AID 1714 | HEK293-KCC2 + bumetanide/ouabain, thallium flux FluoZin2; hits give high values;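 active = thallium entry rate above the same plate's blocked-transporter control wells by more than 3 SD; inconclusive = the two repeat wells disagree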;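 note: raw slope of fluorescence over initial fluorescence between 10 and 20 s after thallium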
KCC2 sec2 = confirmation of human KCC2 transport modulators; shares compounds with Cl transport mod; HEK293-KCC2, thallium flux FluoZin2 fluorescence; actives lie on both sides; F/F0 rise rate, 10–20 s post-thallium; 3,700 tested, 23% active; normalized thallium flux at 10 µM;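 active = thallium flux slope more than 3 SD above or below the plate's solvent-only control mean, mostly below; inconclusive = the two repeat wells disagreed; inactive = no significant shift from solvent-only controls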;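 note: raw slope with 0.1% DMSO as baseline and bumetanide as block control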
HEK293 Tl flux = counter-screen for KCC2 modulators: effect in parental HEK293 cells. thallium flux FluoZin2, ouabain; baseline-ratio fluorescence slope, 10–20 s after thallium. thallium flux rate (normalised fluorescence) at 10 µM. 3,700 tested, 46% active. shares compounds with Cl transport mod;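 active = thallium flux rate significantly above the same plate's solvent-only control wells, beyond their mean plus 3 SD; inconclusive = the two replicate wells gave conflicting results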
KCC2 retest ouab = KCC2 (human) modulation, ouabain retest; shares compounds with Cl transport mod; HEK293-KCC2, thallium flux FluoZin2 fluorescence; bidirectional: low = inhibitor, high = activator; raw Tl+ flux slope (below DMSO = inhibition, above = activation) at 10 µM; 3,700 tested, 48% active;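 active = thallium flux slope beyond 3 SD from same-plate DMSO control mean in most replicates, usually higher, sometimes lower; inconclusive = repeat tests gave conflicting results; inactive = no significant difference from controls in most replicates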;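 note: slope of initial-normalized fluorescence between seconds 10 and 20 after thallium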
HEK293 Tl flux2 = acts in parental HEK cells, second KCC2 counter-screen. thallium flux slope at 10 µM. shares compounds with Cl transport mod. HEK293 parental, thallium flux FluoZin-2 fluorescence slope. 3,700 tested, 33% active;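 active = thallium flux slope above the same plate's solvent-control mean plus 3 SD in both duplicate wells; inconclusive = duplicate wells that disagreed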;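 note: run without ouabain in cells lacking the KCC2 cotransporter; slope of fluorescence scaled to its starting value between 10 and 20 s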
Active calls of the source: *.

`CCOc1ccc(OCC)c(NC(=O)C2CCCN(c3nc(C)cc(C)n3)C2)c1` (configuration not stated) gave S1P3 antag 5.2, EP2 antag 6.7, Cl transport mod -3.75*, EP2 mod -0.9, KCC2 secondary 0.00604, KCC2 bumet counter 0.00409, KCC2 sec2 inconclusive, HEK293 Tl flux 0.00572*, KCC2 retest ouab 0.0139* and HEK293 Tl flux2 inconclusive.
COc1ccc(-c2coc3cc(O)ccc3c2=O)cc1OC was read as S1P3 antag -19.1, EP2 antag 5.0 and EP2 mod 6.1.
CCCn1c(N2CCC(Cc3ccccc3)CC2)nc2c1c(=O)[nH]c(=O)n2C was read as S1P3 antag -47.7, EP2 antag 13.2, EP2 mod 4.1, KCC2 secondary 0.00571, KCC2 bumet counter 0.00402, KCC2 sec2 inconclusive, HEK293 Tl flux inconclusive, KCC2 retest ouab 0.0159* and HEK293 Tl flux2 0.0103.
C(=N\Nc1nc2ccccc2s1)/c1ccccn1 was read as S1P3 antag 16.3, EP2 antag 12.0, Cl transport mod 6.91*, EP2 mod -23.1, KCC2 secondary 0.00864, KCC2 bumet counter inconclusive, KCC2 sec2 0.0316, HEK293 Tl flux inconclusive, KCC2 retest ouab 0.0202 and HEK293 Tl flux2 0.0117.
Screening CC(=O)N1CCCC(c2nc(C)ncc2-c2cc(C)no2)C1 (configuration not stated) returned EP2 mod -25.0.
`O=C(NC(=S)Nc1ccc(O)cc1)c1ccccc1Cl` gave S1P3 antag -20.4, EP2 antag 5.6, Cl transport mod 0.705 and EP2 mod -52.0.
C/C(=N\NC(=O)c1ccncc1)c1cc2ccccc2o1 was read as S1P3 antag -11.4, EP2 antag 8.7, Cl transport mod 10.9*, EP2 mod 0.2, KCC2 secondary inconclusive, KCC2 bumet counter 0.0243*, KCC2 sec2 0.0335, HEK293 Tl flux 0.0277*, KCC2 retest ouab 0.0323* and HEK293 Tl flux2 inconclusive.
Cc1cc(-c2nnc(SCC(=O)NC3CCCC3)o2)no1 was read as S1P3 antag -5.5, EP2 antag 3.6, Cl transport mod 7.14*, EP2 mod 0.7, KCC2 secondary 0.00707, KCC2 bumet counter 0.00465, KCC2 sec2 0.0289, HEK293 Tl flux 0.0072, KCC2 retest ouab 0.0175 and HEK293 Tl flux2 0.0103.
`CN(C1CCS(=O)(=O)C1)S(=O)(=O)c1cccc2nsnc12` (configuration not stated) gave EP2 antag 6.8, EP2 mod -15.7, KCC2 secondary 0.00596, KCC2 bumet counter 0.00457, KCC2 sec2 0.029, HEK293 Tl flux 0.00774, KCC2 retest ouab 0.0185 and HEK293 Tl flux2 0.0108.
`Cc1cccc(CSCCNC(=O)CCSc2ccccc2)c1` gave S1P3 antag 3.7, EP2 antag 3.4, Cl transport mod -2.05 and EP2 mod -49.0.
Screening COC(=O)CN1C(=S)N(c2ccc(OC)cc2)C(=O)/C1=C/c1ccc(OC)cc1 returned S1P3 antag 16.0, EP2 antag 7.4, Cl transport mod 0.185 and EP2 mod 13.6.
`Cc1c(NS(=O)(=O)c2ccc3c(c2)OCCO3)cccc1-c1nc2cccnc2s1` gave EP2 antag 11.8, Cl transport mod -1.29 and EP2 mod -19.4.
`CSC(=NCc1ccc(F)cc1)NS(=O)(=O)c1cccs1` gave S1P3 antag -23.6, EP2 antag 3.1, Cl transport mod -3.77*, EP2 mod 5.3, KCC2 secondary 0.00866, KCC2 bumet counter inconclusive, KCC2 sec2 0.0252*, HEK293 Tl flux 0.00413, KCC2 retest ouab 0.0151* and HEK293 Tl flux2 0.0111.
CC(/C=C1\SC(=S)N(CCCC(=O)Nc2ccc(C(=O)O)c(O)c2)C1=O)=C\c1ccccc1 was read as S1P3 antag -1.1, EP2 antag 8.8, Cl transport mod -4.72*, EP2 mod 3.3, KCC2 secondary 0.00608, KCC2 bumet counter 0.00431, KCC2 sec2 0.0262, HEK293 Tl flux 0.00683, KCC2 retest ouab 0.0137* and HEK293 Tl flux2 0.00949.
For Oc1c(I)cc(I)c2cccnc12 the results were S1P3 antag -4.0, EP2 antag 11.5, Cl transport mod 77.9*, EP2 mod 20.1, KCC2 secondary 0.0107, KCC2 bumet counter 0.0779*, KCC2 sec2 0.037, HEK293 Tl flux 0.0439*, KCC2 retest ouab 0.0842* and HEK293 Tl flux2 0.0132*.
`COc1cc(OC)c(C2=NOC(C(=O)NCCc3ccccc3)C2)cc1Cl` (configuration not stated) gave EP2 antag 6.4, EP2 mod -12.9, KCC2 secondary 0.00644, KCC2 bumet counter 0.00426, KCC2 sec2 0.0259*, HEK293 Tl flux 0.00702, KCC2 retest ouab inconclusive and HEK293 Tl flux2 0.00984.
For CC(C)C1=CC2=CC[C@H]3[C@](C)(CO)CCC[C@]3(C)C2CC1 (some centres not stated) the results were EP2 antag 3.4 and EP2 mod 42.4.
CCCn1c(SCN2C(=O)c3ccccc3C2=O)nc2cc(Cl)ccc2c1=O was read as S1P3 antag 7.2, EP2 antag 7.8, Cl transport mod 106*, EP2 mod 16.5, KCC2 secondary 0.0379*, KCC2 bumet counter 0.171*, KCC2 sec2 0.0534*, HEK293 Tl flux 0.0915*, KCC2 retest ouab 0.0838* and HEK293 Tl flux2 0.0462*.
O=C(O)c1ccc(S(=O)(=O)N2CCC3(CC2)Nc2ccccc2-n2cccc23)cc1 was read as EP2 mod -6.4.
For CCCc1nc2ccccc2c(=O)n1N the results were EP2 antag 12.1, Cl transport mod 12.3*, EP2 mod 9.8, KCC2 secondary 0.0107, KCC2 bumet counter 0.00699, KCC2 sec2 0.0332, HEK293 Tl flux 0.00838, KCC2 retest ouab 0.0194 and HEK293 Tl flux2 0.012.
